Bioassay records as filed in PubChem.
In the library only some 2.3% were active in any assay of this set; here they are far more common.
CCT chaperon mod = changes cytosolic chaperonin activity; actives 0.3% (n = 360,000); purified chaperonin ATPase assay, HTRF ADP detection, 30 min; activity change, % (no concentration beside the values), hits read low; AID 651819; in the data active = activity change below about -30%; also: % is scaled to controls: 0 for no effect and ±100 for the full control effect
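TRiC (40 or 20 nM final, by batch activity) in 30 mM Tris pH 7.4, 100 mM KCl, 5 mM MgCl2, 1 mM DTT was treated with compound at 76 uM single dose, then 10 uM ATP, 30 min at 37 °C. ADP was read by HTRF Transcreener.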
aSyn yeast inh = alpha-synuclein toxicity inhibition in yeast; actives 0.14% (n = 370,000); Potency, µM (top dose mostly 46.1 µM), for inactives: at the highest dose growth rescue (activation), usual class: activators; Yeast expressing alpha-synuclein, growth rescue, BacTiter-Glo, 24 h; also: potency is read from the fitted curve at half-maximal effect; % of control where 0% means no effect; nearly all actives have a fitted effect of over 65% in size
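Rescue of yeast growth: cells expressing toxic alpha-synuclein, induced in galactose at OD600 0.02, incubated with compound 24 h at 30 C. ATP luminescence quantified growth; inhibitors of toxicity appear as activators.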
Abeta yeast res = compounds reversing amyloid beta toxicity in yeast. yeast expressing A-beta42, growth rescue, OD600, 48 h; response scale: 0% DMSO, 100% iron-clioquinol control. Potency, µM (highest dose often 46.1 µM), usual class: activators. actives 0.063% (n = 410,000). AID 1347071; also: potency is read from the fitted curve at half-maximal effect; nearly all actives have a fitted effect of over 55% in size
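Yeast A-beta toxicity model in growth medium with pinned compounds, 48 h at 30 C; growth read as absorbance at 600 nm. Normalized to FeCl3/clioquinol equimolar mix (positive) and DMSO (negative).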
Mm-Cpn inhibitor = blocks the Methanococcus maripaludis chaperonin Mm-Cpn; Potency, µM (doses to about 76.9 µM), for the others: at the top dose activity, negative = inhibition, hits mostly inhibitors; actives 0.031% (n = 330,000); purified Mm-Cpn ATPase, ADP Transcreener TR-FRET; also: potency is read from the fitted curve at half-maximal effect; % is scaled to controls: 0 for no effect and ±100 for the full control effect; nearly all actives have a fitted effect of over 80% in size
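ATPase turnover read by TR-FRET ADP competition (Eu cryptate antibody/ADP-d2, 665/590 nm): 10uM ATP final, 25nM Mm-CPN final, 30 min 37degC after 10-min compound preincubation, pH 7.4 Tris/KCl/MgCl2/DTT buffer.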
FUS suppressor = FUS proteinopathy suppression in yeast | S. cerevisiae FUS-expressing, growth rescue, OD600, 24 h | Potency, µM (doses to about 76.6 µM), usual class: activators | actives 0.24% (n = 390,000);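 also: potency is read from the fitted curve at half-maximal effect; plate controls were DMSO vehicle for no effect and reference control for full effect; nearly all actives have a fitted effect of over 55% in size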
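Toxicity suppression screen in FUS-yeast. Cells induced with 2% galactose, starting OD 0.005, treated 24hr at 30C with compounds at multiple final concentrations; growth by OD600.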
TDP43 rescue = TDP-43 toxicity inhibition in yeast. Potency, µM (series often up to 46.1 µM), for the others: top-dose growth rescue (activation), most hits filed as activators. AID 652104. actives 1.8% (n = 410,000). TDP-43 expressing yeast growth rescue, BacTiter-Glo, 24 h; also: potency is read from the fitted curve at half-maximal effect; % of control where 0% means no effect; nearly all actives have a fitted effect of over 50% in size
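Readout is BacTiter-Glo luminescence of cell growth, so inhibitors register as activators. TDP-43-expressing yeast at OD600=0.02 in galactose medium, after raffinose pregrowth to mid-log, were incubated with compound for 24 hr at 30 deg C.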
* = called active by the depositor; i = inactive; ? = inconclusive; · = no result shown. Unless noted, calls follow the shape of the dose curve; as a rule, active = well fitted curve in the direction sought with a large enough effect; inconclusive = small, poorly fitted or top-dose-only effect, or another doubt; inactive = no such curve, though single readings can be large; an effect the other way counts as inactive or inconclusive.

SMILES | CCT chaperon mod | aSyn yeast inh | Abeta yeast res | Mm-Cpn inhibitor | FUS suppressor | TDP43 rescue
COc1cc(O)c2c(c1)OC(c1ccc(O)cc1)CC2=O (stereo not given) | -1 | 8% | i | · | i | 13µM*
O=S(=O)(c1ccc(Cl)cc1)N1CCOCC1 | · | 1% | · | · | · | ·
CC1CCCC(NC(=O)COC(=O)c2cccs2)C1C (stereo not given) | -1 | 10% | ? | 3% | i | 11µM*
N#Cc1nc(-c2ccc(OCc3ccc(Cl)cc3)cc2)oc1N1CCCCCC1 | · | -2% | · | · | · | ·
Nn1cnc2scc(-c3ccc(Cl)cc3)c2c1=O | 0 | 3% | i | 1% | i | ?
CCC(C(=O)Nc1ccccc1N1CCCC1)c1ccccc1Cl (stereo not given) | · | · | · | · | i | ·
c1ccc(CNc2ncnc3c2ncn3Cc2ccccc2)cc1 | · | -4% | · | · | · | ·
COc1ccc(Cl)cc1NC(=O)Cn1ccn(Cc2ccc(C)cc2)c(=O)c1=O | · | · | i | · | i | 1%
CCOCCCNC(=S)N1CCN(c2nc(-c3ccccc3)cs2)CC1 | -4 | -4% | ? | 1% | i | 20µM*
C=CCNC(=S)NNC(=O)c1ccc(C)c(Cl)c1 | 3 | 10% | i | -1% | i | ·
COc1ccc(/C(N)=N/OC(=O)CC2CCCCC2)cc1OC | -3 | 1% | i | 1% | ? | 22µM*
COc1cccc(N2CCN(C(=O)C3CCN(S(=O)(=O)c4ccc5c(c4)CC(C)N5C(C)=O)CC3)CC2)c1 (stereo not given) | 1 | 7% | · | 2% | 14µM* | 19%
Cc1cccc(CSCCNC(=O)CSCc2ccc([N+](=O)[O-])cc2)c1 | -10 | 16% | i | 2% | i | 18µM*
CCC(=O)N1c2nc(-c3ccco3)nn2C2(CCCCC2)[C@@H]2CCCC[C@@H]21 | · | · | i | · | i | -13%
Clc1cccc(Cc2c(-c3cccc(Br)c3)nc3ccc(Br)cn23)c1 | 3 | -8% | i | · | i | 20µM*
CC1=CCC2C(=O)N(c3cccc(C(=O)Nc4ccc(Cl)cc4)c3)C(=O)C2C1 (stereo not given) | 0 | 27% | 14µM* | -2% | i | ?
COc1ccccc1NC(=O)Cn1nnc(-c2ccccc2NC(=O)c2cc3ccccc3oc2=O)n1 | 3 | -4% | i | -3% | 25µM* | -9%
O=C(NC1CCCCC1)c1cnn2c1NC(=C1CC1)C=C2C(F)F | · | 19% | · | · | · | ·
COC(=O)c1ccccc1NC(=O)c1ccc(=O)n(Cc2cccc(C)c2)c1 | · | 0% | i | · | i | 32µM*
COCCNc1oc(COc2cccc(C)c2)nc1C#N | -10 | -4% | i | -4% | i | 1%
Cc1ccc2c(C)c(C(=O)N3CCN(c4cnccn4)CC3)oc2c1C | 1 | 27% | i | -2% | · | 13µM*
COc1ccc(N2CCN(C(=O)c3cc4c(-c5ccccc5F)nn(C)c4s3)CC2)cc1 | · | · | i | · | ? | 20µM*
CC(=O)c1ccc(NC(=O)Cn2c(-n3nc(C)cc3C)nc(C)c(C)c2=O)cc1 | · | · | i | · | i | 27%
N/C(CC1CC1(Cl)Cl)=N\OC(=O)c1ccccc1 (stereo not given) | -1 | -35% | i | 1% | i | 18µM*
Cc1cc(CNC(=O)COc2cc(F)ccc2[N+](=O)[O-])c2ccccc2n1 | 3 | -7% | i | 0% | i | ·
SMILES | CCT chaperon mod | aSyn yeast inh | Abeta yeast res | Mm-Cpn inhibitor | FUS suppressor | TDP43 rescue
Cc1cccc(N2CCN(c3ncnc4onc(C)c34)CC2C)c1 (stereo not given) | · | · | i | · | i | ?
O=C(NCc1cccc(Cl)c1)c1ccc(-n2cncn2)c2ccoc12 | -2 | 3% | i | · | i | 35µM*
Cc1ccc(Cn2cc(CN3[C@H](CC(C)C)COc4cc(Br)ccc4S3(=O)=O)nn2)cc1 | · | · | · | · | i | ·
COC(=O)[C@]12CCCCC=C1N(CCc1ccc(OC)c(OC)c1)C(=O)[C@H](CC(=O)NCCCCc1ccccc1)C2 | · | 3% | i | · | 8.9µM* | 8%
Cc1ccc(-n2ncc(C(=O)NCc3cccs3)c2C2CCN(C(=O)OC(C)(C)C)CC2)cc1C | · | · | i | · | 20µM* | -11%
Nc1nc(N)c2[nH]c(-c3ccccc3)nc2n1 | -4 | -11% | i | -5% | i | 13µM*
Clc1cccc(Cc2c(-c3cccc(Cl)c3)nc3ccc(Br)cn23)c1 | 0 | -12% | i | · | i | 35µM*
COC(=O)[C@]12C[C@H](CC(=O)NCCC(C)C)C(=O)N(CCC3=CCCCC3)C1=C[C@H](C1CCCC1)O[C@@H]2C | · | · | · | · | i | ·
CSc1nccc(-c2c(-c3ccc(Cl)cc3)noc2C)n1 | 0 | -14% | i | 3% | i | 18µM*
Nc1c(-c2ccccc2)cnn1-c1cccc([N+](=O)[O-])c1 | 0 | 2% | i | 1% | i | 20µM*
CC(C)(C)c1ccc(-c2cc(-c3ccccc3O)[nH]n2)cc1 | -1 | 0% | i | 2% | i | 15%
O=C(Sc1nnc(-c2ccccc2)o1)N1c2ccccc2Sc2ccccc21 | -18 | -15% | ? | ? | i | 11µM*
Nc1c(Br)cc(/C=C2\C=Cc3ccccc32)cc1Br | · | -15% | · | · | · | ·
COc1cccc(-c2sc3ccc(OC)cc3c2-c2ccc(OCCN(C)C)cc2)c1 | 0 | -57% | i | -24% | 32µM* | -55%
CC(C)CCn1c(CN2CCN(c3cccc(Cl)c3)CC2)nc2c1c(=O)n(C)c(=O)n2C | 0 | 4% | i | 1% | i | 16µM*
CCCOc1ccc(N2C(=O)CC(N(Cc3ccccc3)N=O)C2=O)cc1 (stereo not given) | -4 | 0% | i | 1% | i | 20µM*
CCCC(=O)Nc1sc(C)c(C)c1C#N | 3 | -1% | i | -1% | i | -2%
CCC(C)c1ccc(NC(=O)N2CCN(C(=O)C3CCCO3)CC2)cc1 (stereo not given) | 1 | -3% | i | -2% | · | 20%
COc1ccc(-c2cnc3c(NC(C)=O)cc(-c4ccc(C(=O)NC5CC5)cc4)cn23)cc1OC | -1 | -6% | i | · | i | 21%
CC(C)N(Cc1nc(-c2ccccc2)no1)C(=O)CN(C)S(=O)(=O)c1ccccc1 | 4 | 13% | i | -2% | i | 13µM*
Clc1ccc(Nc2nc(NCc3ccco3)nc3nccnc23)cc1 | · | -7% | · | · | · | ·
O=C(Nc1sc2c(c1-c1nc3ccccc3s1)CCNC2)C(F)F | · | · | · | · | i | ·
CCn1cc(C(=O)N(C)c2cc(C)ccc2C)c2cc(OC)c(OC)cc2c1=O | · | · | i | · | i | 11%
